# Measurements from PubChem BioAssay (Tox21).
# Inconclusive results are not listed. Entries that show only a call come without a potency. Values without a mark were called inactive. The source made the active and inactive calls. Unless noted, calls follow the shape of the dose curve; as a rule, active = well fitted curve in the direction sought with a large enough effect in the repeat runs; inconclusive = weak or mixed curves; inactive = no such curve, though single readings can be large; an effect the other way counts as inactive or inconclusive.
# How the values were obtained:
# [1] = qHTS assay to identify small molecule antagonists of the estrogen related receptor (ERR) signaling pathway from Tox21 library - cell viability counter screen (AID 1224834); also: nearly all actives have a fitted effect of over 30% in size; also: potency is read from the fitted curve at half-maximal effect
# How it was run: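 After 17.5 h of compound exposure at 37 C, ERR cells are incubated with CellTiter-Fluor for 30 min and fluorescence intensity serves as the viability measure.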
# [2] = qHTS assay to identify small molecule agonists of the constitutive androstane receptor (CAR) signaling pathway - cell viability counter screen (AID 1224836); also: nearly all actives have a fitted effect of over 45% in size; also: potency is read from the fitted curve at half-maximal effect; as to viability change, negative = cytotoxic: series mostly up to about 92 µM
# How it was run: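 Compound titrations (15 concentrations) went onto HepG2-CYP2B6-hCAR cells 4 h after seeding, alongside PK11195 at a final 0.75 uM; a 23 h, 37 C/5% CO2 incubation preceded CellTiter-Fluor viability measurement.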
# [3] = qHTS assay to identify small molecule antagonists of the constitutive androstane receptor (CAR) signaling pathway - cell viability counter screen (AID 1224837); also: series mostly up to about 92 µM; nearly all actives have a fitted effect of over 45% in size
# How it was run: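 Counter screen run in HepG2-CYP2B6-hCAR cells: 4 hr settle, compound titration (15 concentrations) with 50 nM CITCO, 23 hr at 37 C/5% CO2, CellTiter-Fluor fluorescence.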
# [4] = target: Nuclear receptor subfamily 1 group I member 3 (Homo sapiens) (UniProt Q14994); experiment: qHTS assay to identify small molecule antagonists of the constitutive androstane receptor (CAR) signaling pathway (AID 1224838);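 also: HepG2 cells stably expressing hCAR with CYP2B6 luciferase reporter stimulated by CITCO; nearly all actives have a fitted effect of over 40% in size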
# Sequence of Nuclear receptor subfamily 1 group I member 3 (Homo sapiens) (Q14994 whole entry, looked up): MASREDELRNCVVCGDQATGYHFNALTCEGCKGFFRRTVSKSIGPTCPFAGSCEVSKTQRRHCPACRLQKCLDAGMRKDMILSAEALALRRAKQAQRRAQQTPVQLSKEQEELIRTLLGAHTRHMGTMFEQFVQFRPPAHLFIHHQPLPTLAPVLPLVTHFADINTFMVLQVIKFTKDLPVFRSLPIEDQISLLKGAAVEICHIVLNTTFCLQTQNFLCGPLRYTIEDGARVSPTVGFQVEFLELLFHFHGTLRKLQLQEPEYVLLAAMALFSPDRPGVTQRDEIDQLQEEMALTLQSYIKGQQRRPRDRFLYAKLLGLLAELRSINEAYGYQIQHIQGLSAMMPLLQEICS
# How it was run: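 Cell line: HepG2 double-stable for hCAR and CYP2B6-2.2kb reporter. Agonist: CITCO, 50 nM final. Compounds: 15 concentrations, 24 h, 37 C. Detection: ONE-Glo luminescence.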
# [5] = target: Nuclear receptor subfamily 1 group I member 3 (Homo sapiens) (UniProt Q14994); experiment: qHTS assay to identify small molecule agonists of the constitutive androstane receptor (CAR) signaling pathway (AID 1224839); also: nearly all actives have a fitted effect of over 15% in size; also: potency is read from the fitted curve at half-maximal effect;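 as to activation: HepG2 cells stably carrying human CAR and a CYP2B6 luciferase reporter; series mostly up to about 92 µM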
# How it was run: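 In this screen, CAR-driven CYP2B6 promoter activity is measured by luminescence in HepG2-CYP2B6-hCAR cells after 24 h with test compounds and 0.75 uM PK11195 (final concentration).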
# [6] = qHTS assay to identify small molecule antagonists of the estrogen related receptor signaling pathway with the pleiotropic PPARgamma coactivator (PGC) from Tox21 10K library - cell viability counter screen (AID 1224840; active = well fitted cell-killing curve with a large enough effect in the repeat runs, not every such curve was filed as active; also: nearly all actives have a fitted effect of over 40% in size)
# How it was run: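 Following seeding of 2,000 PGC/ERR cells/well and 6 hours' incubation, test compounds were delivered in DMSO. The plates then sat 17.5 hours at 37 C before a fluorogenic live-cell protease reagent (CellTiter-Fluor) was read after 30 min.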
# [7] = qHTS assay to identify small molecule antagonists of the estrogen related receptor signaling pathway with the pleiotropic PPARgamma coactivator (PGC) from Tox21 10K library (AID 1224841; call rule not given here; also: series mostly up to about 92 µM; actives are mostly falling curves and most rising ones were filed inactive; nearly all actives have a fitted effect of over 50% in size)
# How it was run: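 qHTS antagonist format: PGC/ERR cells, 2k/well, compound in DMSO by pin transfer after 6 h attachment, 18 h treatment at 37 C, One-Glo luminescence read at 30 min.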
# [8] = qHTS assay to identify small molecule agonists of the estrogen related receptor signaling pathway with the pleiotropic PPARgamma coactivator (PGC) from Tox21 10K library (AID 1224842); also: nearly all actives have a fitted effect of over 15% in size
# How it was run: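 Luminescence from One-Glo (30 min, room temperature) measured after PGC/ERR cells had 18 h at 37 C with pinned compound (23 nL in DMSO). Cells had been seeded at 2,000 per well and pre-incubated 6 h.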
# [9] = target: Luciferin 4-monooxygenase (Photinus pyralis) (UniProt P08659); experiment: qHTS assay to identify small molecule inhibitors of firefly luciferase (AID 1224835); also: nearly all actives have a fitted effect of over 25% in size; also: potency is read from the fitted curve at half-maximal effect; as to activity change, negative = inhibition: series mostly up to about 120 µM
# Sequence of Luciferin 4-monooxygenase (Photinus pyralis) (P08659 whole entry, looked up): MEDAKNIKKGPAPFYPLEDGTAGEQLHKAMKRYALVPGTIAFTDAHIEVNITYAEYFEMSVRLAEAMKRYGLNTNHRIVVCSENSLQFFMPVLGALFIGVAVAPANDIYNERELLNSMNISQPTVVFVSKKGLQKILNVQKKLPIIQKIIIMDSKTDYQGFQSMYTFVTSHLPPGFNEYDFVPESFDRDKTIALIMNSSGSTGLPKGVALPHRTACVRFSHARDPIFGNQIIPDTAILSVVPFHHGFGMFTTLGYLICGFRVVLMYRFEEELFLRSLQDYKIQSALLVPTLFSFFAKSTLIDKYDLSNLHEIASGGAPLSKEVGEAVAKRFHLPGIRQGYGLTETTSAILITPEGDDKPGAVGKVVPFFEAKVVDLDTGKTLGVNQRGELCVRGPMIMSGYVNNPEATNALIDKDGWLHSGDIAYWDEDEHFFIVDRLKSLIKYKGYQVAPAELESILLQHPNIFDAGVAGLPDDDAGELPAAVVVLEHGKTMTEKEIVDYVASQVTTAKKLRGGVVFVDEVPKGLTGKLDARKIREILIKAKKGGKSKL
# How it was run: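 Inhibition of purified Photinus luciferase is measured by luminescence. Substrate levels (D-luciferin, ATP) sit at their KM values. Each compound is tested in a concentration series.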
smiles,measurement,setting,value
CCCCCOC(=O)CCC,Potency,[1],inactive
same,Potency,[2],inactive
same,Potency,[3],inactive
same,outcome,[4],inactive
same,Potency,[5],inactive
same,outcome,[6],inactive
same,Potency,[7],inactive
same,outcome,[8],inactive
Cc1[nH]cnc1-c1ccc(Cl)cc1,Potency,[1],inactive
same,Potency,[2],inactive
same,Potency,[3],inactive
same,outcome,[4],inactive
same,outcome,[6],inactive
CC(C)(C)c1nnc(NS(=O)(=O)c2ccc(N)cc2)s1,Potency,[1],inactive
same,Potency,[2],inactive
same,Potency,[3],inactive
same,outcome,[4],inactive
same,Potency,[5],inactive
same,outcome,[6],inactive
CC(S)C(=O)NCC(=O)O (stereo unspecified),Potency,[1],inactive
same,Potency,[2],inactive
same,Potency,[3],inactive
same,outcome,[4],inactive
same,Potency,[5],inactive
same,outcome,[6],inactive
Cc1ccccc1OCC(O)CO (stereo unspecified),Potency,[1],inactive
same,Potency,[2],inactive
same,Potency,[3],inactive
same,outcome,[4],inactive
same,Potency,[5],inactive
same,outcome,[6],inactive
same,Potency,[7],inactive
same,outcome,[8],inactive
CCOCCOC(=O)/C=C/c1ccc(OC)cc1,Potency,[1],inactive
same,Potency,[2],inactive
same,Potency,[3],inactive
same,outcome,[4],inactive
same,outcome,[6],inactive
CN(C)CCOCCO,Potency,[1],inactive
same,Potency,[2],inactive
same,Potency,[3],inactive
same,outcome,[4],inactive
same,Potency,[5],inactive
same,outcome,[6],inactive
same,Potency,[7],inactive
same,outcome,[8],inactive
CC(C)=O,Potency,[1],inactive
same,Potency,[2],inactive
same,Potency,[3],inactive
same,outcome,[4],inactive
same,Potency,[5],inactive
same,outcome,[6],inactive
CCOC(=O)CC(=O)c1ccccc1,Potency,[1],inactive
same,Potency,[2],inactive
same,Potency,[3],inactive
same,outcome,[4],inactive
same,Potency,[5],inactive
same,outcome,[6],inactive
O=C1c2ccccc2C(=O)C1c1ccccc1,Potency,[1],inactive
same,Potency,[2],inactive
same,Potency,[3],inactive
same,outcome,[4],inactive
same,Potency,[5],inactive
same,outcome,[6],inactive
Cc1ccc2ccc(Cl)cc2n1,Potency,[1],inactive
same,Potency,[2],inactive
same,Potency,[3],inactive
same,Potency,[5],inactive
same,outcome,[6],inactive
CC(=O)N[C@@H](CCC(=O)O)C(=O)O,Potency,[1],inactive
same,Potency,[2],inactive
same,Potency,[3],inactive
same,outcome,[4],inactive
same,Potency,[5],inactive
same,outcome,[6],inactive
same,Potency,[7],inactive
same,outcome,[8],inactive
CC(=O)OC(C)OC(=O)C(C)c1ccc(-c2ccccc2)c(F)c1 (stereo unspecified),Potency,[1],inactive
same,Potency,[2],inactive
same,Potency,[3],inactive
same,Potency,[5],inactive
same,outcome,[6],inactive
CC(C)C(=O)OCCc1ccccc1,Potency,[1],inactive
same,Potency,[2],inactive
same,Potency,[3],inactive
same,outcome,[6],inactive
CCCCCCCCC(=O)Cl,Potency,[1],inactive
same,Potency,[2],inactive
same,Potency,[3],inactive
same,outcome,[4],inactive
same,Potency,[5],inactive
same,outcome,[6],inactive
same,outcome,[8],inactive
Cc1cc2cc3c(C)cc(=O)oc3c(C)c2o1,Potency,[1],inactive
same,Potency,[2],inactive
same,Potency,[3],inactive
same,outcome,[4],inactive
same,Potency,[5],11.9 µM (active)
same,outcome,[6],inactive
same,Potency,[7],inactive
same,outcome,[8],inactive
COc1cc(NS(=O)(=O)c2ccc(N)cc2)nc(OC)n1,Potency,[1],inactive
same,Potency,[2],inactive
same,Potency,[3],inactive
same,outcome,[4],inactive
same,Potency,[5],inactive
same,outcome,[6],inactive
same,Potency,[7],inactive
same,outcome,[8],inactive
CC1=CCC(C(C)C)=CC1,Potency,[1],inactive
same,Potency,[2],inactive
same,outcome,[4],inactive
same,Potency,[5],inactive
same,outcome,[6],inactive
CCCN1C[C@H](CSC)C[C@@H]2c3cccc4[nH]cc(c34)C[C@H]21,Potency,[1],inactive
same,Potency,[2],inactive
same,Potency,[3],inactive
same,outcome,[6],inactive
O=P(O)(O)OP(=O)(O)O,Potency,[1],inactive
same,Potency,[2],inactive
same,Potency,[3],inactive
same,outcome,[4],inactive
same,Potency,[5],inactive
same,outcome,[6],inactive
CCCCCCN,Potency,[1],inactive
same,Potency,[2],inactive
same,Potency,[3],inactive
same,outcome,[6],inactive
C=C1CC/C=C(\C)CC[C@@H]2[C@@H]1CC2(C)C,Potency,[1],inactive
same,Potency,[2],inactive
same,Potency,[3],inactive
same,outcome,[4],inactive
same,Potency,[5],inactive
same,outcome,[6],inactive
same,Potency,[7],inactive
same,outcome,[8],inactive
CC1=C(C(=O)O)N2C(=O)[C@@H](NC(=O)[C@H](N)c3ccc(O)cc3)[C@H]2SC1,Potency,[1],inactive
same,Potency,[2],inactive
same,Potency,[3],inactive
same,outcome,[4],inactive
same,Potency,[5],inactive
same,outcome,[6],inactive
Brc1ccc(-c2ccccc2)cc1,Potency,[1],inactive
same,Potency,[2],inactive
same,Potency,[3],inactive
same,outcome,[4],inactive
same,Potency,[5],inactive
same,outcome,[6],inactive
CC(C)(C)OC(=O)c1ccc(O)cc1,Potency,[1],inactive
same,Potency,[2],inactive
same,Potency,[3],inactive
same,outcome,[4],inactive
same,Potency,[5],24.3 µM (active)
same,outcome,[6],inactive
same,Potency,[7],inactive
same,outcome,[8],inactive
COCCOCCOCCOCCO,Potency,[1],inactive
same,Potency,[2],inactive
same,Potency,[3],inactive
same,outcome,[4],inactive
same,Potency,[5],inactive
same,outcome,[6],inactive
CCCCCCCCSCC,Potency,[1],inactive
same,Potency,[2],inactive
same,Potency,[3],inactive
same,outcome,[4],inactive
same,Potency,[5],inactive
same,outcome,[6],inactive
same,Potency,[7],inactive
same,outcome,[8],inactive
O=C(CCNNC(=O)c1ccncc1)NCc1ccccc1,Potency,[1],inactive
same,Potency,[2],inactive
same,Potency,[3],inactive
same,outcome,[4],inactive
same,Potency,[5],inactive
same,outcome,[6],inactive
COC(=O)C1CC(=O)C(C(=O)OC)CC1=O (stereo unspecified),"viability change, negative = cytotoxic",[1],2.89% [at 8.39 µM]
same,"viability change, negative = cytotoxic",[2],10.3% [at 8.39 µM]
same,"activity change, negative = cytotoxicity",[3],2.02% [at 8.39 µM]
same,"viability change, negative = cytotoxic",[6],11% [at 8.39 µM]
same,"activity, negative = inhibition",[7],1.96% [at 8.39 µM]
same,activation,[8],0.14% [at 8.39 µM]
CCOC(=O)/C=C/c1ccccc1,Potency,[9],35.6 µM (active)
same,Potency,[2],inactive
same,Potency,[3],inactive
same,outcome,[4],inactive
same,Potency,[5],inactive
same,outcome,[6],inactive
C#CC(C)N(C)C(=O)Nc1ccc(Cl)cc1 (stereo unspecified),Potency,[9],63.2 µM (active)
same,Potency,[2],inactive
same,Potency,[3],inactive
same,outcome,[4],inactive
same,outcome,[6],inactive
same,Potency,[7],inactive
same,outcome,[8],inactive
CC(C)NCC(O)COc1cccc2[nH]ccc12 (stereo unspecified),Potency,[1],inactive
same,Potency,[3],inactive
same,outcome,[4],inactive
same,outcome,[6],inactive
NCCN1CCOCC1,Potency,[1],inactive
same,outcome,[6],inactive
COCCOCCOCCOCCOCCO,Potency,[1],inactive
same,Potency,[3],inactive
same,outcome,[4],inactive
same,Potency,[5],inactive
same,outcome,[6],inactive
same,Potency,[7],inactive
same,outcome,[8],inactive
CNC(=O)[C@H]1O[C@@H](n2cnc3c(NCc4cc(Cl)ccc4OCc4cc(C)no4)ncnc32)[C@H](O)[C@@H]1N,Potency,[1],inactive
same,Potency,[3],inactive
same,outcome,[4],inactive
same,Potency,[5],inactive
same,outcome,[6],inactive
same,Potency,[7],inactive
same,outcome,[8],inactive
Cc1nc2n(c(=O)c1CCN1CCC(c3noc4cc(F)ccc34)CC1)CCC[C@H]2O,"activity change, negative = inhibition",[9],0.0649% [at 23.6 µM]
same,"viability change, negative = cytotoxic",[2],2.64% [at 19 µM]
same,"activity change, negative = cytotoxicity",[3],1.56% [at 19 µM]
same,"activity, negative = inhibition",[4],20.8% [at 19 µM]
same,activation,[5],-1.43% [at 19 µM]
same,"viability change, negative = cytotoxic",[6],11.2% [at 19 µM]
same,"activity, negative = inhibition",[7],-0.225% [at 19 µM]
same,activation,[8],-0.0623% [at 19 µM]
CN1C(C)(C)CCCC1(C)C,Potency,[9],inactive
same,Potency,[2],inactive
same,Potency,[3],inactive
same,outcome,[6],inactive
Nc1ccc([N+](=O)[O-])c(N)c1,Potency,[1],47.3 µM (active)
same,Potency,[2],53.1 µM (active)
same,outcome,[4],inactive
same,Potency,[5],inactive
same,Potency,[7],inactive
same,outcome,[8],inactive
O=C(NCCc1c[nH]c2ccccc12)c1cccnc1,Potency,[1],inactive
same,Potency,[3],inactive
same,outcome,[6],inactive
CCCCNC1CC(C)(C)NC(C)(C)C1,Potency,[9],inactive
same,Potency,[2],inactive
same,Potency,[3],inactive
same,outcome,[4],inactive
same,Potency,[5],inactive
same,outcome,[6],inactive
same,Potency,[7],inactive
same,outcome,[8],inactive
CN(C)C(=O)CNC(=O)Cc1ccccc1,Potency,[9],inactive
same,Potency,[2],inactive
same,Potency,[3],inactive
same,outcome,[4],inactive
same,Potency,[5],inactive
same,outcome,[6],inactive
C[C@H](CCC(=O)O)[C@H]1CC[C@H]2[C@@H]3C(=O)C[C@@H]4CC(=O)CC[C@]4(C)[C@H]3CC(=O)[C@]12C,Potency,[9],inactive
same,Potency,[2],inactive
same,Potency,[3],inactive
same,outcome,[4],inactive
same,Potency,[5],inactive
same,outcome,[6],inactive
same,Potency,[7],inactive
same,outcome,[8],inactive
CC(COC(C)(C)C)OCCCO (stereo unspecified),Potency,[9],inactive
same,Potency,[2],inactive
same,Potency,[3],inactive
same,outcome,[4],inactive
same,Potency,[5],inactive
same,outcome,[6],inactive
same,Potency,[7],inactive
same,outcome,[8],inactive
CC(CC=O)CCCC(C)(C)O (stereo unspecified),Potency,[9],inactive
same,Potency,[2],inactive
same,Potency,[3],inactive
same,outcome,[6],inactive
same,Potency,[7],inactive
same,outcome,[8],inactive
CCOC(=O)[C@H](CCc1ccccc1)N[C@@H](C)C(=O)N1C(=O)N(C)C[C@H]1C(=O)O,Potency,[9],inactive
same,Potency,[2],inactive
same,Potency,[3],inactive
same,outcome,[4],inactive
same,Potency,[5],inactive
same,outcome,[6],inactive
CCCCC(CC)COCCO (stereo unspecified),Potency,[1],inactive
same,Potency,[2],inactive
same,outcome,[4],inactive
same,Potency,[5],inactive
same,outcome,[6],inactive
same,Potency,[7],inactive
same,outcome,[8],inactive
C=Cc1ccccn1,Potency,[9],inactive
same,Potency,[2],inactive
same,Potency,[3],inactive
same,outcome,[4],inactive
same,Potency,[5],inactive
same,outcome,[6],inactive
